Assay outcomes deposited in PubChem BioAssay by several laboratories.
Beta2AR agonist: agonists of human beta-2 adrenergic receptor inducing internalization; P07550; Am2.2-beta2AR cells, FAP receptor internalization, flow cytometry; response, % (no concentration beside the values); hit rate 0.43% among 340,000;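 active = response above a set limit, near 3 SD of response in nonfluorescent compounds, cut at about 42% in these data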
TLR9-MyD88 block: inhibitors of human TLR9-MyD88 binding; hit rate 0.21% among 340,000; AID 504734; inhibition, % at 4.98 µM; CHO BLA complementation TLR9-MyD88, CCF4 FRET ratio;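 active = inhibition above the mean over all tested compounds plus 3 SD, cut at about 21% in these data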
Target sequence (Q99836 whole entry, looked up): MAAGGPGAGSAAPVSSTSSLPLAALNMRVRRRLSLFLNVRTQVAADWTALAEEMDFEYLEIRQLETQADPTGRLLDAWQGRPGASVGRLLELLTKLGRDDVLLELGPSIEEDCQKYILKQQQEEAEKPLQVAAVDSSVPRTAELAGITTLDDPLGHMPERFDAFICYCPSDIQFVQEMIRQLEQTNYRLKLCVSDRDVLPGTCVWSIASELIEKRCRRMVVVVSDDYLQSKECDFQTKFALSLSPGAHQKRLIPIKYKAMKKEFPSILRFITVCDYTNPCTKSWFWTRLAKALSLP
Target sequence (Q9NR96 whole entry, looked up): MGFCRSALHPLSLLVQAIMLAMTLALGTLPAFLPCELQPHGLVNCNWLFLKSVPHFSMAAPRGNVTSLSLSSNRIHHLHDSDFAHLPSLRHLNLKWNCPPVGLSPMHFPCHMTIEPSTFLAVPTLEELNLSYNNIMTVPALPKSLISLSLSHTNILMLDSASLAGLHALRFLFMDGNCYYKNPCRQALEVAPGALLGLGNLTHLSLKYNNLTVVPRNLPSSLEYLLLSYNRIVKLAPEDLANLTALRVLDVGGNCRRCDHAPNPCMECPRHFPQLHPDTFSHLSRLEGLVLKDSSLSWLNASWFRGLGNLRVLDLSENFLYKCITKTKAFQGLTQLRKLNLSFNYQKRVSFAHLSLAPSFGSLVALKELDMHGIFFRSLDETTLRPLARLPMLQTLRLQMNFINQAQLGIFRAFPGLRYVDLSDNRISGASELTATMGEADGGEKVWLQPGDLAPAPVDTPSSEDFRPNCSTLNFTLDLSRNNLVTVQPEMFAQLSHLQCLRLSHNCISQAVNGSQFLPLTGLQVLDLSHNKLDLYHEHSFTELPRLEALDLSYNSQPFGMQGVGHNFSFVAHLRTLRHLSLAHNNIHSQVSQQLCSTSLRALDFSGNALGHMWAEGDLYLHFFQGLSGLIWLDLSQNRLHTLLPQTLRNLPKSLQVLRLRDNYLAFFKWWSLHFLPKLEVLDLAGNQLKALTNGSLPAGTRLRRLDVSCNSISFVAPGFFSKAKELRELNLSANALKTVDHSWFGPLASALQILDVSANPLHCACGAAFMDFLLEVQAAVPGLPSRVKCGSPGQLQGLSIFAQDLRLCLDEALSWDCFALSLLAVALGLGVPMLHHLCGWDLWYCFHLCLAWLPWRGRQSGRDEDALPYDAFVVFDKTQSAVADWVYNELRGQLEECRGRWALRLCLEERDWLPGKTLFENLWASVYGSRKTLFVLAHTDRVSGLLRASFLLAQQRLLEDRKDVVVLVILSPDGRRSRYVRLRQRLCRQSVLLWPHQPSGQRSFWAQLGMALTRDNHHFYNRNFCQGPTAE
Granule exo inh: blocks lytic granule exocytosis. TALL-104 LAMP-1 surface exposure, flow cytometry; cells stimulated with thapsigargin and PMA. inhibition, % at 10 µM. hit rate 0.66% among 360,000. AID 651702;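 active = inhibition above about 55%, limit read from the data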
TLR4 MyD88 comp: inhibitors of human TLR4-MyD88 binding; O00206+Q99836; HeLa CL3-4 TLR4/MyD88 BLA complementation, FRET ratio; inhibition, % at 8.4 µM; hit rate 0.18% among 200,000; AID 861; in the data active = inhibition above about 25%
ABHD5 PLIN5 PPI: ABHD5-PLIN5 protein interaction inhibition. Q00G26+Q8WTS1. Split G. princeps luciferase complementation, luminescence, 4 h. inhibition, % at 4 µM. hit rate 0.78% among 360,000. AID 602281;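 active = inhibition above the mean inhibition across every tested compound plus 3 SD, cut at about 22% in these data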
NOD2-RIPK2 inh: NOD2-RIPK2 protein interaction inhibition; CHO BLA complementation NOD2-RIPK2, CCF4 ratio; inhibition, % at 4.98 µM; hit rate 0.38% among 360,000; in the data active = inhibition above about 21%
TLR9-MyD88 conf: confirmation of human TLR9-MyD88 binding inhibitors. hit rate 51% among 680. CHO TLR9/MyD88 BLA complementation, CCF4 FRET ratio. inhibition, % at 4.98 µM. shares compounds with TLR9-MyD88 block. AID 540250;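 active = mean inhibition across three repeats above about 21% taken from the earlier screen, limit read from the data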;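 note: blue over green emission ratio reports constitutive TLR9 MyD88 association via BLA complementation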
BLA counter-1: counter-screen for TLR9-MyD88 inhibitors: non-selective beta-lactamase inhibitors. shares compounds with TLR9-MyD88 block. CHO-BLA cells, CCF4 FRET ratio, BLA reporter. inhibition, % at 4.98 µM. hit rate 7% among 680;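 active = mean inhibition above a 50% cutoff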;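 note: counterscreen of TLR9-MyD88 hits on CMV-driven BLA in CHO-K1 cells; higher means less blue over green ratio so more BLA blockade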
TLR9 CHO cytotox: CHO cell toxicity counter-screen for TLR9-MyD88 inhibitors; TLR9-MyD88 CHO cells cytotoxicity, luminescence; inhibition, % at 4.98 µM; hit rate 39% among 680; shares compounds with TLR9-MyD88 block; in the data active = inhibition above about 11%
ABHD5-PLIN5 conf: confirmation of human ABHD5-PLIN5 interaction inhibitors | shares compounds with ABHD5 PLIN5 PPI | biochemical ABHD5-PLIN5 interaction, luminescence | inhibition, % at 4 µM | hit rate 67% among 2,200 | AID 651612; in the data active = inhibition above about 23%
HNF4 split-luc: HNF4 split-luciferase signal hit, counter-screen | hit rate 77% among 2,200 | inhibition, % at 4 µM | shares compounds with ABHD5 PLIN5 PPI | HNF4 dimerization, luminescence, biochemical | AID 651674;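 active = mean inhibition across replicate wells exceeding the computed hit threshold, cut at about 13% in these data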;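 note: light from luciferase halves that rejoin when HNF4 fusion proteins dimerize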
NOD2-RIPK2 conf: confirmation of human NOD2-RIPK2 interaction inhibitors; shares compounds with NOD2-RIPK2 inh; CHO cells, NOD2-RIPK2 BLA complementation, CCF4 FRET; inhibition, % at 4.98 µM; hit rate 70% among 1,200; AID 624370;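 active = mean inhibition across replicates above a set limit taken from the earlier primary screen, cut at about 21% in these data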
BLA counter-2: hits BLA reporter in NOD2-RIPK2 inhibitor counterscreen. shares compounds with NOD2-RIPK2 inh. CHO BLA reporter, CCF4 FRET ratio. inhibition, % at 4.98 µM. hit rate 57% among 1,200. AID 624371;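 active = mean inhibition above the low-control mean inhibition plus three low-control SD, cut at about 11% in these data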
Hits are given with their value; i = inactive; nt = no result given. An excerpt weighted towards active compounds, which were near 2% of everything screened.

SMILES	Beta2AR agonist	TLR9-MyD88 block	Granule exo inh	TLR4 MyD88 comp	ABHD5 PLIN5 PPI	NOD2-RIPK2 inh	ABHD5-PLIN5 conf	HNF4 split-luc	others
Cc1cc(N(CCCl)CCCl)ccc1C=Cc1ccncn1	i	31.8	i	nt	i	40.3	nt	nt	TLR9-MyD88 conf=i;BLA counter-1=i;TLR9 CHO cytotox=i;NOD2-RIPK2 conf=25.9;BLA counter-2=31.1
O=C1NC(=O)N(c2ccccc2)C(=O)/C1=C\c1ccc([N+](=O)[O-])s1	i	nt	nt	nt	nt	nt	nt	nt
O=c1[nH]sc2cc(F)ccc12	i	i	i	i	80.7	i	39.7	112.7
O=C(O)CCn1cc(C=C2C(=O)NC(=O)NC2=O)c(-c2ccc(Br)cc2)n1	i	i	i	i	24.5	i	68.8	70.5
Oc1ccccc1C1NCc2ccccc2-n2cccc21 (centres undefined)	i	i	i	nt	i	i	nt	nt
O=C1C=C2c3ccccc3CC(C(=O)O)C2CC1 (centres undefined)	nt	nt	i	nt	i	i	nt	nt
COc1ccc(-n2c(O)c(/C=C3\C=Nc4ccc(Br)cc43)c(=O)[nH]c2=O)cc1	i	i	i	nt	36.2	i	36.1	29.0
Cn1c(O)c(C=Nc2ccc(Br)cc2)c(=O)n(C)c1=O	i	i	i	nt	i	i	nt	nt
Cc1cc(Br)cn2c(CC(=O)N3CCCCC3)c(-c3ccc(F)cc3)nc12	nt	nt	i	nt	i	i	nt	nt
COc1ccc(N2C(=O)NC(=O)/C(=C\c3ccccc3[N+](=O)[O-])C2=O)cc1	i	i	i	i	23.2	i	81.2	85.3
O=C(CF)N(O)c1ccc(C=Cc2ccccc2)cc1	i	i	i	nt	36.5	i	46.3	i
Fc1cccc(CNCCc2c[nH]c3ccccc23)c1	i	i	i	nt	i	i	nt	nt
Cn1c(O)c(C=Nc2cccc(C(F)(F)F)c2)c(=O)n(C)c1=O	i	i	i	nt	24.1	i	i	13.8
CSc1ncc(/C=C2/C(=O)NC(=O)N(c3ccc(Cl)cc3)C2=O)cn1	i	i	i	i	41.5	i	78.1	90.6
CCC(c1nnnn1C1CCCCC1)N1CCC2(CC1)C(=O)NCN2c1ccccc1 (centres undefined)	nt	nt	i	nt	i	i	nt	nt
O=c1[nH]c(=O)n(-c2ccccc2F)c(O)c1/C=C1\C=Nc2ccccc21	i	i	i	nt	i	i	nt	nt
CC1=C(O)C(=O)C=C2C1=CC=C1C2(C)CCC2(C)C3CC(C)(C(=O)O)CCC3(C)CCC12C (centres undefined)	105.0	28.6	105.7	nt	95.4	80.9	101.5	106.0	TLR9-MyD88 conf=50.1;BLA counter-1=i;TLR9 CHO cytotox=97.7;NOD2-RIPK2 conf=80.6;BLA counter-2=i
CCOc1ccccc1CNCCc1ccc2c(c1)OCO2	i	i	i	nt	i	i	nt	nt
COC(=O)C1=C(c2ccc(F)cc2OCc2ccccc2)C[C@@H]2CC[C@H]1N2C(=O)NCc1ccc2c(c1)OCO2	i	i	i	nt	i	i	nt	nt
CCN1C(=O)NC(=O)/C(=C\c2cn(CC(=O)N3CCCCC3)c3ccccc23)C1=O	i	i	i	nt	26.1	i	i	20.2
CC(=NCc1ccc2c(c1)OCO2)c1c(O)n(-c2ccc(C)cc2)c(=O)[nH]c1=O	i	i	i	nt	98.5	i	i	i
